Among all 59,000 compounds or so, about 6,200 (11%) were called active. Another 9% or so got no clear call; they are omitted. Cut-off read from the data, not from the text of the source: active = max dye-equivalent concentration above about 10 nM; inconclusive = mostly about 1.1 nM to 9.6 nM; inactive = weaker than that. The entries come from a sample that favours actives as a whole.
Assay: qHTS Assay for Spectroscopic Profiling in 4-MU Spectral Region
Settings: compound autofluorescence, 340/450 nm, 4-MU equivalents; stronger effect = higher value
How it was run: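 Compounds in 100 mM Tris, pH 8.0, sat 15 min at room temperature before fluorescence was read at 340 nm excitation/450 nm emission; a per-plate six-point 4-MU standard curve converted signals to dye-equivalent concentration at each compound concentration.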
For `Cc1ccc(S(=O)(=O)N2CCC(C(=O)OCC(=O)N3CC(=O)Nc4ccccc43)CC2)cc1`, the max dye-equivalent concentration was “inactive”. With `Cn1c(CC(=O)Nc2ccccc2)nnc1SCC(=O)c1ccccc1` the max dye-equivalent concentration was “inactive”. For `Cc1nc2nc(SCC(=O)NCc3ccco3)nn2c(C)c1Cc1ccccc1`, the max dye-equivalent concentration was “inactive”. With `CCOC(=O)c1sc(NC(=S)n2cc(C)cn2)c(C(=O)OCC)c1C` the max dye-equivalent concentration was “inactive”. In the case of `Cn1c(C(=O)NCCN2CCc3ccccc3C2)cc2c(=O)[nH]c3ccccc3c21`, the max dye-equivalent concentration is reported as “inactive”. For `Cc1ccc(-c2noc(-c3ccccc3C(=O)NCC3CCCO3)n2)cc1` (centres undefined), the max dye-equivalent concentration was “inactive”. For `Nc1ccc(-c2nnc(-c3ccc(-c4ccccc4)cc3)o2)cc1`, the max dye-equivalent concentration was 170 nM (active). With `CS(=O)(=O)N(CC(=O)N1CCN(Cc2ccc3c(c2)OCO3)CC1)c1ccc2c(c1)OCO2` the max dye-equivalent concentration was “inactive”. For `CCCCCn1c(SCCC(C)C)nc2c1c(=O)[nH]c(=O)n2C`, the max dye-equivalent concentration was “inactive”. For `CCOc1cc(-c2noc(CCC(=O)N3CCOCC3)n2)ccc1OC`, the max dye-equivalent concentration was “inactive”. In the case of `O=C(Nc1cccc(-c2nnc(-c3ccccc3)o2)c1)C1CCCO1` (centres undefined), the max dye-equivalent concentration is reported as “inactive”. For `O=C(Nc1ccc2c(c1)nc1n2CCCCC1)c1cc(S(=O)(=O)N2CCOCC2)ccc1Cl`, the max dye-equivalent concentration was “inactive”. For `O=C(COC(=O)C12CC3CC(CC(C3)C1)C2)NCc1ccco1`, the max dye-equivalent concentration was 23 nM (active). With `Cc1ccccc1CSc1nnc(-c2cccnc2)n1N` the max dye-equivalent concentration was “inactive”. With `Cc1nc(Nc2ccc3c(c2)OCCO3)c2nnn(Cc3ccccc3Cl)c2n1` the max dye-equivalent concentration was 640 nM (active). For `CCOC(=O)c1cc2n(c1C)-c1ccccc1C2=O`, the max dye-equivalent concentration was “inactive”. For `O=C(N1CCOCC1)N(Cc1ccccc1)c1ccccn1`, the max dye-equivalent concentration was “inactive”. With `CCCCCCn1c(CN2CCCC(C)C2)nc2c1c(=O)n(C)c(=O)n2C` (centres undefined) the max dye-equivalent concentration was “inactive”. With `CC(=O)Nc1ccc(S(=O)(=O)NCCc2ccccc2)cc1` the max dye-equivalent concentration was “inactive”. In the case of `COc1ccc(N(CC(=O)NC(C)(C)C)C(=O)c2ccco2)cc1`, the max dye-equivalent concentration is reported as “inactive”. In the case of `CC(=O)N1CCN(C(=O)Nc2cccc(C(F)(F)F)c2)CC1`, the max dye-equivalent concentration is reported as “inactive”. With `CC[C@]1(O)CC2CN(CCc3c([nH]c4ccccc34)[C@@](C(=O)OC)(c3cc4c(cc3OC)N(C=O)[C@H]3[C@@](O)(C(=O)OC)[C@H](OC(C)=O)[C@]5(CC)C=CCN6CC[C@]43[C@@H]65)C2)C1` (some centres undefined) the max dye-equivalent concentration was “inactive”. In the case of `Cc1csc(NC(=O)NC2(C(F)(F)F)Oc3ccccc3O2)n1`, the max dye-equivalent concentration is reported as 110 nM (active). In the case of `CCCn1c(SCC(N)=O)nnc1C(C)C`, the max dye-equivalent concentration is reported as “inactive”. With `CCOC(=O)Cn1c(SC)nc2sc3c(c2c1=O)CC(C)(C)OC3` the max dye-equivalent concentration was “inactive”. With `CCC(=O)Nc1ccccc1N1CCN(S(C)(=O)=O)CC1` the max dye-equivalent concentration was “inactive”. In the case of `Cc1c(C(=O)N2CCOCC2)[nH]c2ccc(OCc3ccccc3)cc12`, the max dye-equivalent concentration is reported as “inactive”. In the case of `Cn1c(SCc2c(F)cccc2Cl)nnc1-c1cnccn1`, the max dye-equivalent concentration is reported as 17 nM (active). With `OCc1nc(CO)n(Cc2ccccc2)n1` the max dye-equivalent concentration was “inactive”. With `Cc1cc2c(cc1C)NC(c1ccccn1)C1=C(CC(C)(C)CC1=O)N2` (centres undefined) the max dye-equivalent concentration was “inactive”. For `COc1ccc(C(=O)n2nc(-c3ccc(C)cc3)nc2N)cc1OC`, the max dye-equivalent concentration was 35 nM (active). In the case of `COC(=O)N1CCC2(CCCN(Cc3ccccc3OC)C2)CC1`, the max dye-equivalent concentration is reported as “inactive”. In the case of `CCCOC(=O)Cc1c(O)c2ccccc2[nH]c1=O`, the max dye-equivalent concentration is reported as “inactive”. With `CC1CCc2sc3nc(N4CCN(CCO)CC4)n4ncnc4c3c2C1` (centres undefined) the max dye-equivalent concentration was “inactive”. In the case of `CCN(c1ccccc1)S(=O)(=O)c1cccc(C(=O)O)c1`, the max dye-equivalent concentration is reported as “inactive”. For `CCOc1ccccc1NC(=O)Nc1cc(OC)ccc1OC`, the max dye-equivalent concentration was “inactive”. In the case of `O=C(CSc1nnc(-c2ccc(NS(=O)(=O)c3ccccc3)cc2)o1)NCC1CCCO1` (centres undefined), the max dye-equivalent concentration is reported as “inactive”. With `CCn1c(SCC(=O)NCC2CCCO2)nc2cc(S(=O)(=O)N3CCCCC3)ccc21` (centres undefined) the max dye-equivalent concentration was “inactive”. In the case of `CC1CCCN(C(=O)Cn2c(=O)oc3ccccc32)C1` (centres undefined), the max dye-equivalent concentration is reported as “inactive”. With `COC(=O)c1ccccc1NC(=O)Cn1nc(C(F)(F)F)c2c1CCC2` the max dye-equivalent concentration was “inactive”. With `c1ccc(-c2[nH]ncc2-c2nc3ccccc3[nH]2)cc1` the max dye-equivalent concentration was “inactive”. For `C=CCn1c(COc2ccccc2)nnc1SCC(=O)NCC(=O)OCC`, the max dye-equivalent concentration was “inactive”. For `CCCCCCC(=O)N(O)C1CC(=O)N(c2ccccc2)C1=O` (centres undefined), the max dye-equivalent concentration was “inactive”. For `Cc1ccnc(N2CCN(C(=O)CSc3nc4ccccc4nc3N3CCCCC3)CC2)c1`, the max dye-equivalent concentration was 29 nM (active). For `CCCN1C2=C(C(=O)CCC2)C(c2ccc(O)c(Br)c2)C2=C1CCCC2=O`, the max dye-equivalent concentration was 78 nM (active). In the case of `Cc1ccc(S(=O)(=O)C(C#N)c2nc3ccccc3nc2N2CCCC2)cc1C` (centres undefined), the max dye-equivalent concentration is reported as 150 nM (active). With `O=C1CCCC2=C1C(c1cccs1)n1nc(SCc3ccccc3)nc1N2` (centres undefined) the max dye-equivalent concentration was 110 nM (active). For `C=CCn1c(SCC(=O)Nc2nc3ccccc3s2)nnc1-c1ccccc1O`, the max dye-equivalent concentration was “inactive”. With `COc1cc(C(=O)Nc2nccs2)cc(OC)c1OC` the max dye-equivalent concentration was “inactive”. For `C=CCn1c(CC(=O)Nc2cccc(OC)c2)nnc1SCC(=O)NC1CCCCC1`, the max dye-equivalent concentration was “inactive”. For `CCN(CC)C(=O)c1sc(NC(=O)c2ccco2)c(C#N)c1C`, the max dye-equivalent concentration was “inactive”. In the case of `COC(=O)c1[nH]c2ccccc2c1NC(=O)CN1CCCc2ccccc21`, the max dye-equivalent concentration is reported as “inactive”. In the case of `CCOc1ccc(N=NS(=O)(=O)O)cc1`, the max dye-equivalent concentration is reported as “inactive”. With `Fc1cc(F)c2nc(N3CCOCC3)sc2c1` the max dye-equivalent concentration was “inactive”. For `COc1ccc2oc(=O)c(C(=O)O)cc2c1`, the max dye-equivalent concentration was “inactive”. For `COc1c(C(=O)N2CCCC2)ccc2ccccc12`, the max dye-equivalent concentration was “inactive”. For `COc1ccc(N(C(=O)c2cccnc2)S(=O)(=O)c2ccc3c(c2)n(C)c(=O)n3C)cc1`, the max dye-equivalent concentration was “inactive”. With `CC(=O)O[C@]1(C(C)=O)CC[C@@H]2[C@@H]3C=C(C)C4=CC(=O)CC[C@@]4(C)[C@H]3CC[C@]21C` the max dye-equivalent concentration was “inactive”. For `COC(=O)c1ccccc1NC(=O)CN(Cc1ccccc1)S(C)(=O)=O`, the max dye-equivalent concentration was “inactive”. In the case of `Cn1c(-c2ccc(F)cc2)cnc1SCC(=O)NCc1ccco1`, the max dye-equivalent concentration is reported as “inactive”. In the case of `Cc1ccc(OCC(=O)Nc2ccc(-c3nnc(-c4ccco4)o3)cc2)cc1`, the max dye-equivalent concentration is reported as “inactive”. With `CCCCn1c(SCC(=O)NCC2CCCO2)nc2ccc(N3CCOCC3)cc2c1=O` (centres undefined) the max dye-equivalent concentration was 62 nM (active). With `Cc1ccc(S(=O)(=O)N2CCC(C(=O)N[C@@H](C)C(=O)NCc3ccccc3)CC2)cc1` the max dye-equivalent concentration was “inactive”. For `COc1ccc2[nH]cc(CCNc3nc(-c4cccc(NS(C)(=O)=O)c4)nc4ccccc34)c2c1`, the max dye-equivalent concentration was “inactive”. In the case of `Cn1c(=O)n(CCc2ccccc2)c(=O)c2c1nc1n2CCCN1c1ccccc1`, the max dye-equivalent concentration is reported as “inactive”. With `CC(=O)Nc1ccc(S(=O)(=O)Nc2cccc(NC(=O)C(C)(C)C)c2)cc1` the max dye-equivalent concentration was “inactive”. In the case of `COc1cccc(NC(=O)Cn2cnc3sc(C)c(S(=O)(=O)N4CCN(C)CC4)c3c2=O)c1`, the max dye-equivalent concentration is reported as “inactive”. For `O=c1c(CCc2ccccc2)nc2cncnc2n1C1CC1`, the max dye-equivalent concentration was “inactive”. In the case of `CC(C)c1nnc(NC(=O)C2CCCN2S(=O)(=O)c2ccc(Cl)cc2)s1` (centres undefined), the max dye-equivalent concentration is reported as “inactive”. In the case of `CCCn1c(O)c(CN2CCCC(C)C2)c(C)c(C#N)c1=O` (centres undefined), the max dye-equivalent concentration is reported as 13 nM (active). For `Cc1c(NC(=O)C(C)OC(=O)c2cc3c4ccccc4n(C)c3s2)c(=O)n(-c2ccccc2)n1C` (centres undefined), the max dye-equivalent concentration was 110 nM (active). With `O=C(NCCCN1CCN(c2ccccc2F)CC1)C1CCC(=O)N1C1CCCCC1` (centres undefined) the max dye-equivalent concentration was “inactive”. For `COc1ccc(CC(=O)Nc2nc3n(n2)C(c2ccccc2)CC(=O)N3)cc1OC` (centres undefined), the max dye-equivalent concentration was “inactive”. In the case of `COc1ccc(CCn2c(=N)c(C(=O)NCc3ccco3)cc3c(=O)n4cccc(C)c4nc32)cc1`, the max dye-equivalent concentration is reported as 11 nM (active).

Reference: PubChem BioAssay AID589 (National Center for Advancing Translational Sciences (NCATS), 2007)
